Mcl-1 Bim block: inhibitors of Bim peptide binding to Mcl-1, primary screen, biochemical, bead-based flow cytometry, multiplex. Bim peptide-Mcl-1 binding. inhibition, % at 10 µM. actives 0.1% (n = 190,000). AID 1009, 2008; in the data active = inhibition above about 40%
Bcl-xL primary: inhibitors of human Bcl-xL, primary screen, biochemical, fluorescence polarization, HTS; inhibition, % at 10.9 µM; actives 0.7% (n = 320,000); Bcl-2-like protein 1 (Homo sapiens), Q07817; GST-Bcl-xL / FITC-Bim BH3 peptide fluorescence polarization;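 active = inhibition above the mean of all tested compounds plus 3 SD, cutoff set per campaign, cut at about 30% in these data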;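 note: inhibitors lower millipolarization by displacing the labeled peptide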
Target sequence (Q07817 whole entry, looked up): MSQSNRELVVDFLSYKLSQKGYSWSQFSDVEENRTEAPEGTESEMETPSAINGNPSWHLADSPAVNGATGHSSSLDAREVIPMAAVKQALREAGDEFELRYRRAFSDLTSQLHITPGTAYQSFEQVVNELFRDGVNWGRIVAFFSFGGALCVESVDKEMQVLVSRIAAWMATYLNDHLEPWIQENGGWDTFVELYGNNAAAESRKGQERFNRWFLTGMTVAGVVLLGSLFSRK
MCL1-BIM inh: inhibitors of MCL1 binding to BIM-BH3, primary screen, biochemical, fluorescence polarization | Induced myeloid leukemia cell differentiation protein Mcl-1 (Homo sapiens), Q07820 | inhibition, % at 10.9 µM | actives 0.68% (n = 320,000) | GST-MCL1 / FITC-Bim-BH3 fluorescence polarization;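 active = inhibition above the mean inhibition of all tested compounds plus 3 SD, set per campaign, cut at about 40% in these data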;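 note: higher means more loss of mP so more displacement of Bim peptide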
Mcl1 Noxa PPI: Mcl-1/Noxa binding inhibitors, primary screen, biochemical, TR-FRET, 1536-well; AID 1022, 2008; actives 1.5% (n = 220,000); Induced myeloid leukemia cell differentiation protein Mcl-1 (Homo sapiens), Q07820; TR-FRET Mcl-1/Noxa peptide binding, 2 h; inhibition, % at 21.7 µM;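 active = compounds that cut the protein-peptide binding signal by more than 50% relative to plate controls in a single-dose test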;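 note: His-tagged Mcl-1 with rhodamine Noxa BH3 peptide and terbium anti-His antibody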
GLD-1 TGE inh: GLD-1/TGE RNA complex disruptors, primary screen, biochemical, fluorescence polarization; Female germline-specific tumor suppressor gld-1 (Caenorhabditis elegans), Q17339; purified GLD-1 + fluorescein TGE RNA; actives 0.44% (n = 320,000); inhibition, % at 5.96 µM;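 active = percent inhibition above a per-plate cutoff, the plate mean of test compounds plus 3 SD, cut at about 30% in these data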
Mcl1-Bid inh: Mcl-1/Bid binding inhibitors, primary screen, biochemical, TR-FRET, 1536-well; Induced myeloid leukemia cell differentiation protein Mcl-1 (Homo sapiens), Q07820; TR-FRET Mcl-1/Bid-Dy647 peptide binding; inhibition, % at 21.7 µM; actives 0.97% (n = 220,000); AID 1021, 2008;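 active = compounds that cut the binding signal by more than half at the single screening dose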;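 note: His-tagged Mcl-1 with europium anti-His antibody binding Bid BH3 peptide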
Numbers stand for hits; – = inactive; · = no result given. Only some compounds are listed: those with a hit (about 2.3% of all), similar ones and a draw of the others.

SMILES	Mcl-1 Bim block	Bcl-xL primary	MCL1-BIM inh	Mcl1 Noxa PPI	GLD-1 TGE inh	Mcl1-Bid inh
COC(C(=O)N/N=C(\C)c1ccc(O)cc1)c1ccccc1 (stereo unspecified)	·	–	–	·	–	·
Cc1ccc(/C=N/OC(=O)c2c(C)noc2-c2snnc2C)cc1	·	–	–	–	–	63.3
CC1(C)Cc2cccc(OCC(=O)OCC(=O)Nc3cccc(S(N)(=O)=O)c3)c2O1	·	–	–	–	–	93
O=C(O)c1ccc2c(c1)C1C=CCC1C(c1cc3c(cc1Br)OCO3)N2 (stereo unspecified)	–	–	–	–	–	–
O=C(O)CSc1cc(C(=O)c2cc(F)ccc2O)cn2c(=O)c3c(-c4ccccc4)csc3nc12	·	–	–	104	–	–
CC(C)OCCCNC(=O)c1c(N)n(/N=C/c2ccccn2)c2nc3ccccc3nc12	–	–	–	–	–	–
COc1ccccc1C(=O)NCCCNC(=O)c1cnccn1	·	–	–	·	–	·
COc1ccc(C(=O)Nc2ccccc2-c2ccccc2)cc1Cl	–	–	–	–	–	–
Cc1cc(-c2nnc3n2N=C(c2ccc(F)cc2)CS3)n[nH]1	·	–	–	–	–	–
CCc1nc(N2CCN(C(=O)c3ccco3)CC2)c(C#N)c2c1COC(C)(C)C2	·	–	–	·	–	·
N#CC1=C(N)N2C(=C(C#N)C1c1cccc(Br)c1)Nc1ccccc12 (stereo unspecified)	–	–	–	–	–	–
CNc1ccc([N+](=O)[O-])cc1-c1nc2ccccc2[nH]c1=O	·	–	–	65	–	–
O=C1NC(c2ccc(Br)cc2)=N/C1=C/c1ccco1	–	–	–	–	–	–
CN(C)c1ccc(NC(=O)COC(=O)Cn2nnc3ccccc32)cc1	–	–	–	71.4	–	–
O=C(O)c1cc(Cl)c2c(c1)[C@@H]1C=CC[C@@H]1[C@H](c1ccc(S(=O)(=O)N3CCOCC3)cc1)N2	–	40	48	–	–	–
c1ccc(-n2nnc3ccccc32)cc1	·	–	–	·	–	·
Cc1ccc2c(c1)NC(=O)C(CC(=O)NC1CCCCC1C)O2 (stereo unspecified)	–	–	–	–	–	–
Cc1ccc(-c2nc(N/N=C/c3cccc([N+](=O)[O-])c3)c3ccccc3n2)cc1	–	–	–	54	–	60
COc1cc(CCCN2CCNC[C@@H]2CC2CCCCC2)cc(OC)c1OC	·	·	·	·	–	·
FC(F)(F)c1cccc(CN2CCCCCC2)c1	–	–	–	–	–	51.5
CC(=O)NC(=O)Nc1sc(=S)n(C)c1C	41	–	–	–	–	–
COc1ccc(N2Cc3cccc(C(=O)NC(C)CCc4ccco4)c3C2=O)cc1 (stereo unspecified)	–	–	–	65	–	–
O=C(CCNS(=O)(=O)c1cccs1)N1CCN(c2cccc(C(F)(F)F)c2)CC1	·	–	–	·	–	·
CC(C)C(=O)NNC(=O)CN1CCN(c2nc(-c3ccccc3)cs2)CC1	–	–	–	–	–	–
Cn1c(COc2ccc([N+](=O)[O-])cc2)nnc1SCC(=O)NCC1CCCO1 (stereo unspecified)	·	–	–	·	–	·
SMILES	Mcl-1 Bim block	Bcl-xL primary	MCL1-BIM inh	Mcl1 Noxa PPI	GLD-1 TGE inh	Mcl1-Bid inh
S=c1[nH]nc(-c2cccs2)n1/N=C/c1c(Cl)cccc1Cl	–	–	–	56	–	–
C=CCc1cccc2cc(C(=O)Nc3ccc(S(=O)(=O)Nc4nnc(CC)s4)cc3)c(=O)oc12	–	–	–	107	–	72
Cc1ccc(-c2nc3c(c(=O)[nH]c(=O)n3Cc3ccccc3)n2C)o1	–	·	·	97.0	·	–
CS(=O)(=O)c1ccc(C(=O)Nc2ccc(N3CCOCC3)cc2)c(Cl)c1	–	–	–	–	–	–
Cc1ccc(-c2nnn(C(C)C(=O)N3c4ccccc4CCc4ccccc43)n2)cc1 (stereo unspecified)	–	–	–	–	–	–
CC(C)C(OC(=O)c1cccs1)C(=O)NCc1ccc(F)cc1 (stereo unspecified)	·	–	–	·	–	·
COc1ccc(NC2c3ncccc3C(=O)N2Cc2cccs2)cc1 (stereo unspecified)	–	–	–	–	–	–
